Data published in PubChem BioAssay (NCATS).
Inconclusive results are not listed. Active and inactive are the calls of the source. Calls follow the shape of the dose curve; as a rule, active = well fitted curve in the direction sought with a large enough effect; inconclusive = small, poorly fitted or top-dose-only effect, or another doubt; inactive = no such curve, though single readings can be large; an effect the other way counts as inactive or inconclusive.

Legend:
[1] = HEK293 24hr Apoptosis Induction qHTS against the NCATS CANVASS Library (AID 1347359)
Method in brief: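 HEK293 cells, 500 per well, exposed to an 11-point compound series for 24 hours at 37 degrees C. Caspase 3/7 activity read by Caspase-Glo luminescence (DEVD substrate) after 15 min at room temperature.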

[2] = HPAF-II 18hr Apoptosis Induction qHTS against the NCATS CANVASS Library (AID 1347360)
Method in brief: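 Caspase-Glo 3/7 luminescence (DEVD substrate) after 15 min RT; HPAF-II, 500 cells/well, 18 h compound exposure at 37 degrees C, qHTS series; doxorubicin control 0.1nM - 4uM.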

[3] = HEK293 12hr Apoptosis Induction qHTS against the NCATS CANVASS Library (AID 1347361)
Method in brief: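 500 HEK293 cells/well; cpds pin-transferred, 11-pt conc series; 12 h, 37 degrees C/5% CO2; Caspase-Glo 3/7 added, 15 min RT dark; luminescence.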

[4] = test system: NAD(P)H diaphorase (Clostridium kluyveri); experiment: Diaphorse counterscreen qHTS: Assay Interference Panel against the NCATS CANVASS Library (AID 1347362)
Method in brief: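 Clostridium kluyveri diaphorase in PBS + 0.01% Tween-20 preincubated 15 min with compounds. Resazurin and NADH then added for 5 min at room temperature in the dark; resorufin fluorescence read (ex 525, em 598).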

[5] = target: Luciferin 4-monooxygenase (Photinus pyralis) (UniProt P08659); experiment: Firefly luciferase counterscreen qHTS: Assay Interference Panel against the NCATS CANVASS Library (AID 1347363)
Method in brief: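 Purified P. pyralis luciferase (0.04 ug/mL, 4x reagent) added to Tris-acetate buffer with 0.013 mM D-luciferin, 0.013 mM ATP and 13.3 mM Mg-acetate; compounds preincubated 15 min, then luminescence read after 5 min, RT.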

[6] = KB-8-5-11 Cancer Cell Toxicity qHTS against the NCATS CANVASS Library (AID 1347364); settings: KB-8-5-11 MDR cells viability, CellTiter-Glo, 72 h; at 46.1 µM (top of the series); also: nearly all actives have a fitted effect of over 75% in size
Method in brief: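 Luminescent ATP signal (CellTiter-Glo, 10 min at room temperature) measured cell survival of KB-8-5-11 after 72 hr compound treatment. For confirmation, the cells were also grown with 1uM tariquidar.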

[7] = SDT Cancer Cell Toxicity qHTS against the NCATS CANVASS Library (AID 1347365); settings: SDT dog glioma viability, ATP luminescence, 72 h; at 46.1 µM (top of the series); also: nearly all actives have a fitted effect of over 60% in size
Method in brief: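 Canine SDT glioma cell toxicity was scored by ATP-dependent luminescence after a 72 hr incubation with an 11-point compound series.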

[8] = KB-3-1 Cancer Cell Toxicity qHTS against the NCATS CANVASS Library (AID 1347366); also: nearly all actives have a fitted effect of over 75% in size
Method in brief: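 500 KB-3-1 cells/well; compounds pin-transferred, 11-pnt series; 72 hr, 37C/5% CO2; CellTiter-Glo, 10 min RT; luminescence read-out.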

[9] = qHTS for ATAD5 Agonist screened against the NCATS CANVASS Library (AID 1347367)
Method in brief: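 Luminescence read-out: ATAD5-driven luciferase in stably transfected HEK 293T cells, which rises post-transcriptionally with DNA damage. Cells were exposed 16hr at 37C to test compound; a CellTiter-Fluor fluorescence read (1hr) measured viability first.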

[10] = G06 Cancer Cell Toxicity qHTS against the NCATS CANVASS Library (AID 1347368); settings: G06 dog glioma cells, viability ATP luminescence, 72 h; at 46.1 µM (top of the series); also: nearly all actives have a fitted effect of over 60% in size
Method in brief: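 Quantitative HTS in G06 cells (dog glioma): 72 hr treatment, 11 concentrations, then ATP-based luminescent viability readout; bortezomib 0.1 nM–4.6 uM final as reference.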

[11] = MCF7 Cancer Cell Toxicity qHTS against the NCATS CANVASS Library (AID 1347369)
Method in brief: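 Luminescent ATP signal (CellTiterGlo) served as the cytotoxicity read-out after MCF7 breast cancer cells had been incubated 72 hr at 37C with natural products in an 11-point titration.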

[12] = qHTS for ATAD5 Antagonist screened against the NCATS CANVASS Library (AID 1347370);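 also: HEK293T cells carrying an ATAD5 luciferase reporter co-treated with 10 µM 5-fluorouridine; nearly all actives have a fitted effect of over 65% in size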
Method in brief: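 HEK293T-ATAD5 luc reporter, 2000 cells/well; 5hr attach; cpd + 10 uM 5-FUrd; 16hr 37C, 5% CO2. Readouts: CellTiter-Fluor fluorescence (1hr), then Amplite luciferase luminescence (30min RT).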

[13] = J3T Cancer Cell Toxicity qHTS against the NCATS CANVASS Library (AID 1347371); settings: J3T dog glioma viability, ATP luminescence, 72 h; at 46.1 µM (top of the series)
Method in brief: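 ATP-based cytotoxicity in canine J3T cells: 72 hr exposure at 37C, 11-point titration, CellTiterGlo luminescent detection.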

[14] = target: Nuclear receptor subfamily 1 group I member 3 (Homo sapiens) (UniProt Q14994); experiment: qHTS for Constitutive Androstane Receptor (CAR) Antagonist screened against the NCATS CANVASS Library (AID 1347372);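 also: cells stimulated with 50 nM CITCO agonist so inhibition reflects antagonism; luciferase from CYP2B6 promoter reporter driven by hCAR in HepG2 cells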
Method in brief: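 Luminescence readout (ONE-Glo, 30 min RT) of CYP2B6-2.2kb reporter in HepG2-hCAR cells after 24hr, 37C treatment with compound against 50 nM CITCO; CellTiter-Fluor viability read beforehand.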

[15] = target: Nuclear receptor subfamily 1 group I member 3 (Homo sapiens) (UniProt Q14994); experiment: qHTS for Constitutive Androstane Receptor (CAR) Agonist screened against the NCATS CANVASS Library (AID 1347373);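 also: every well also contained 1.5 µM PK11195 alongside the test compound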
Method in brief: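 In an 11-point concentration series, compounds were incubated 24hr with HepG2 cells carrying hCAR and a CYP2B6-2.2kb reporter, with PK11195 at 1.5uM final. A CellTiter-Fluor viability read preceded the ONE-Glo luminescence read.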

[16] = qHTS for Hypoxia signaling pathway (HIF-1) antagonists against the NCATS CANVASS Library (AID 1347374);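 also: HRE-bla ME-180 cells stimulated with cobalt chloride to stabilize HIF-1alpha; nearly all actives have a fitted effect of over 60% in size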
Method in brief: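 Beta-lactamase reporter under HRE control in ME-180 cells; CoCl2 stimulus (60 uM solution as added), compounds 11-pt qHTS, 17 h 37C. CCF4 dye 2 h RT, 460/530 nm emission. CellTiter-Glo viability in same wells.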

[17] = qHTS for Hypoxia signaling pathway (HIF-1) agonists against the NCATS CANVASS Library (AID 1347375)
Method in brief: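 An HRE-beta-lactamase ME-180 line is exposed for 17 h to an 11-point compound series, then read by CCF4-AM FRET. Cytotoxicity is measured in parallel in the same wells with CellTiter-Glo, and autofluorescence is checked separately.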

[18] = 10-beta competent E. coli microbial cell viability qHTS against the NCATS CANVASS Library (AID 1347376)
Method in brief: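 Overnight 37C exposure of 10-beta E. coli (0.2 OD) to an 11-point concentration series; ATP-based luminescence after 20 min room-temperature reagent incubation; daunomycin as control.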

[19] = qHTS for H2AX Agonists against the NCATS CANVASS Library (AID 1347378)
Method in brief: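 TR-FRET readout (ex 320 nm, em 665/620 nm ratio) of phospho-H2AX (S139) in CHO-K1 lysates. Cells treated 3 hr at 37C with compound titration, 0.76% DMSO; lysis 30 min, antibody detection 24 hr at RT.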

[20] = qHTS for Inflammasome Signaling Inhibitors: IL-1-beta AlphaLISA screen against the NCATS CANVASS Library (AID 1347379); settings: THP-1 LPS/ATP, IL-1B AlphaLISA secretion, 16 h; at 57.5 µM (top of the series);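 also: human THP-1 cells primed with LPS then triggered with ATP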
Method in brief: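 THP-1, 1 hr compound pre-incubation, then LPS 250 ng/mL + ATP 1.25 mM (final); 16 hr total with compound; IL-1B AlphaLISA, ex 680/em 615 nm; 11-point qHTS, up to 57.5 uM final.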

Measured: outcome

Sequence of Nuclear receptor subfamily 1 group I member 3 (Homo sapiens) (Q14994 whole entry, looked up): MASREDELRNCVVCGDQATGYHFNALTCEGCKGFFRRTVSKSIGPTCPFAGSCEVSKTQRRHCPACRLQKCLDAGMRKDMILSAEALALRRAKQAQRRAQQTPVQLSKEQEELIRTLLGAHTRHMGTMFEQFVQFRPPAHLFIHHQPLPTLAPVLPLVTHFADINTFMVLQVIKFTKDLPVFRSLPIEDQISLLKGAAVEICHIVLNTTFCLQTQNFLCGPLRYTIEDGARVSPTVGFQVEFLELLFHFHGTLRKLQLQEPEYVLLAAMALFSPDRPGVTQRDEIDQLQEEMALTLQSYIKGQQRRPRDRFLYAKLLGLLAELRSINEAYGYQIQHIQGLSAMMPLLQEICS
Sequence of Luciferin 4-monooxygenase (Photinus pyralis) (P08659 whole entry, looked up): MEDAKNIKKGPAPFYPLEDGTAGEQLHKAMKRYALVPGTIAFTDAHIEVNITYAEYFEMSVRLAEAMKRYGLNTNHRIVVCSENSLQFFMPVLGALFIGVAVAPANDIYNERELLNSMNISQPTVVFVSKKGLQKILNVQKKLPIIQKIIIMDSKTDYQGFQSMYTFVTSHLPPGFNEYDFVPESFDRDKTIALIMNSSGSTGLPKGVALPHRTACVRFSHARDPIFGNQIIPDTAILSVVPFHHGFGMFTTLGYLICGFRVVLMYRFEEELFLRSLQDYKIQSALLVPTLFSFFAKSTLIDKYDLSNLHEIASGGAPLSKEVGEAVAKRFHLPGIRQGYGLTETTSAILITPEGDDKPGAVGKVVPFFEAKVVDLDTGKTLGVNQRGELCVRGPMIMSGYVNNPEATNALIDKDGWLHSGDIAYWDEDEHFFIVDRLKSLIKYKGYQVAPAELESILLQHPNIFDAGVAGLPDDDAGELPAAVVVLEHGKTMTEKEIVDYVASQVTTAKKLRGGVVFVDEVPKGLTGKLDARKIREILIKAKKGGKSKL

NCC(O)c1ccc(O)cc1 (stereo not given)
inactive: all assays above
